Assay [1] concerns the target Lysosomal acid glucosylceramidase (Homo sapiens) (UniProt P04062). Put plainly: Glucocerebrosidase-p2 (AID 348; in the data active = potency below about 10 µM; note: potency is the fitted concentration of half-maximal effect). As to conditions: purified GBA, blue fluorogenic substrate, 40 min. The method in brief:
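Compounds titrated from 0.6 nM upwards against 0.2 nM enzyme in pH 5.9 citric acid/KH2PO4, taurocholate, tween-20; blue fluorogenic substrate 80 uM, 40 min room temperature, stopped and read Ex 365/Em 440 for AC50.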

Assay [2] addresses Cytochrome P450 1A2 (Homo sapiens) (UniProt P05177). Put plainly: p450-cyp1a2 (AID 410; calls by dose curve; note: potency is the fitted concentration of half-maximal effect;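 for activity change, negative = inhibition: -100% = full effect of reference inhibitor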). As to conditions: recombinant CYP1A2, luciferin-ME demethylation, luminescence; series mostly up to 57 µM. In a few lines:
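Luminescent readout of luciferin formed from Luciferin-ME by human CYP1A2; data normalized against complete inhibition by 57 uM furafylline. Enzyme 20nM, substrate 100uM at Km, 100mM KPO4 buffer, 60 min reaction at room temperature.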

For assay [3], the target named is Glucocorticoid receptor (Homo sapiens) (UniProt P04150). Nature of the assay: GR-GFP Redistribution (AID 450;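 active = compounds whose dose series gives a full or clear partial fitted curve of increased nuclear translocation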; note: potency is the fitted concentration of half-maximal effect). Particulars: U2OS GR-GFP nuclear translocation, laser cytometry, 2 h.
Chain of Glucocorticoid receptor (Homo sapiens) (P04150 whole entry, looked up, the tested form may be a part): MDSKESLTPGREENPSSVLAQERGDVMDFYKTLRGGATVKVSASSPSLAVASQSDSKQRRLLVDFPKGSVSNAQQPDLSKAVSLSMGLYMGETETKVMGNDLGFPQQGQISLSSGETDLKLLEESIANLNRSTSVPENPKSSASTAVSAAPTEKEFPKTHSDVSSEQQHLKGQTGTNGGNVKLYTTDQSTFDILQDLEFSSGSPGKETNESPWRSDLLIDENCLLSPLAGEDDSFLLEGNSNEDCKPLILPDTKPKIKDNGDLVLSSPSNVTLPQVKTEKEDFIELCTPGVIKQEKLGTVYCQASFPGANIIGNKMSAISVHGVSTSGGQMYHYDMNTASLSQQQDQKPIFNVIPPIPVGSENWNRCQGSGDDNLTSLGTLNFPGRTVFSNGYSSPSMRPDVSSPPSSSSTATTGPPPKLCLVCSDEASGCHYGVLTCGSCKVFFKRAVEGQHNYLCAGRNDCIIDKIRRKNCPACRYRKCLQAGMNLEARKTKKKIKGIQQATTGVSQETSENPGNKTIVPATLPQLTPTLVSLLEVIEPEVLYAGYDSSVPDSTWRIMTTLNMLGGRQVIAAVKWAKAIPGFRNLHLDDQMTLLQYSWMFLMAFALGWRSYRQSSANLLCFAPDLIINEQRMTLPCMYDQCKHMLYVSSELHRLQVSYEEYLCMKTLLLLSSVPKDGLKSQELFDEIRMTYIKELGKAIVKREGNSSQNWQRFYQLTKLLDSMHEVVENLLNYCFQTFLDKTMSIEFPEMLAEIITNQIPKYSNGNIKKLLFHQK
The target is the same in assay [4]. Nature of the assay: GR-EFC Redistribution (AID 451; calls by dose curve; note: potency is the fitted concentration of half-maximal effect). As to conditions: CHO-K1 GR-EFC translocation, beta-gal luminescence, 2 h. The method in brief: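 CHO-K1 cells expressing nuclear EA and GR-ED fragments of b-gal; compounds titrated up to 46 uM final, 2 h at 37 C. GR nuclear translocation read as complemented b-gal luminescence after 1 h RT detection.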
Assay [5] concerns the target Mitogen-activated protein kinase 10 (Mus musculus) (UniProt Q61831). Put plainly: JNK3 AlphaScreen Assay (AID 530; active = well fitted curve in either direction with a large enough effect, not every such curve was filed as active;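 note: kinase came from lysate of stimulated human HepG2 cells; signal reports phosphorylation of biotinylated GST-cJun 1-79 at Ser73 with 10 µM ATP; % is set by controls: 0 for no effect and ±100 for the full control effect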). As to conditions: JNK3 lysate, c-Jun phosphorylation; series mostly up to 57.1 µM. In a few lines: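 Pre-activated (IL-1β/TNFα) JNK3 in HepG2 lysates phosphorylates biotin-GST-cJun(1-79), 10 uM ATP; anti-phospho-cJun(Ser73) AlphaScreen read at room temperature, pH 7.6 Tris buffer. Compounds pre-incubated 15 min as titrations.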

Assay [6] concerns the target 3',5'-cyclic-AMP phosphodiesterase 4B (Homo sapiens) (UniProt Q07343). Put plainly: qHTS Assay for Inhibitors of PDE-IV (AID 607; active = well fitted activation curve with a large enough effect in the main read-out, with a control signal flat, not every such curve was filed as active; note: % of control where 0% means no effect). Particulars: HEK293 ACTOne CNG channel cells, membrane potential fluorescence; series mostly up to 22.9 µM. In a few lines:
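HEK293 ACTOne cells with CNG channel (1000/well), endogenous PDE4; membrane potential dye, compounds up to 22.9 uM final. Fluorescence Ex 535/Em 590; RO 20-1724 (100 uM final) as reference.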

Assay [7] addresses Cytochrome P450 2C9 (Homo sapiens) (UniProt P11712). Nature of the assay: qHTS Assay for Inhibitors and Substrates of Cytochrome P450 2C9 (AID 883). Note: % is set by controls: 0 for no effect and ±100 for the full control effect; nearly all actives have a fitted effect of over 60% in size. As to conditions: recombinant CYP2C9, luciferin-H luminescence, 60 min; series mostly up to 57.1 µM. The method in brief:
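Human CYP2C9 (10nM) with Luciferin-H at 100uM (its KM) in 25mM KPO4; compound preincubated 10 min at 37C, then NADPH regeneration for 60 min at 37C. Luciferin read by luminescence after detection reagent; normalized to 57uM sulphaphenazole as full inhibition.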

Assay [8] concerns the target Cytochrome P450 3A4 (Homo sapiens) (UniProt P08684). Nature of the assay: qHTS Assay for Inhibitors and Substrates of Cytochrome P450 3A4 (AID 884). Note: % is set by controls: 0 for no effect and ±100 for the full control effect; nearly all actives have a fitted effect of over 50% in size. Particulars: recombinant CYP3A4, Luciferin-PPXE luminescence; series mostly up to 57.1 µM. In a few lines: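 20 nM human CYP3A4 with 25 uM Luciferin-PPXE (at KM) in 200 mM KPO4, preincubated 10 min with compound; NADPH regeneration started a 60 min RT reaction. Luciferin detected by luminescence, normalized to 57 uM ketoconazole as full inhibition.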

Assay [9] in a line: qHTS Assay for Identification of Small Molecule Agonists for Hypoxia Response Element Signaling Pathway (AID 914; active = well fitted activation curve with a large enough effect in the signal ratio, with a control signal flat, not every such curve was filed as active; the % refers to the signal ratio; note: potency is the fitted concentration of half-maximal effect). Particulars: ME-180 HRE-bla reporter, beta-lactamase ratio, CoCl2, 17 h; activation: stronger effect = higher value. The method in brief: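 Reporter activity (beta-lactamase, CCF4 460nm/530nm ratio) in HRE-bla ME-180 cells is recorded after 17 h compound exposure with EC50 CoCl2 at 37 degrees Celsius. AC50 values come from titration data.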
(Quantitative high-throughput screening tests each substance at several concentrations.)

Assay [10] can be described thus: qHTS Assay for Lipid Storage Modulators (AID 1519; calls by dose curve). As to conditions: Drosophila S3 cells, BODIPY lipid droplet/cell ratio, laser cytometry, cells loaded with oleic acid; for activity change, negative = inhibition: at 57.5 µM (top of the series). The method in brief: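 Cells seeded at 5,000 per well were treated with compounds over a concentration series and loaded with oleic acid (400 uM, as added). Lipid droplet fluorescence (488 nm excitation, 500-530 nm channel) was read by laser-scanning cytometry and normalized to 20 uM Triacsin C.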

Assay [11] addresses Dual specificity protein kinase CLK4 (Homo sapiens) (UniProt Q9HAZ1). Nature of the assay: qHTS Assay for Inhibitors of CDC-like Kinase 4 (Kinase-Glo Assay) (AID 1770). Note: % is set by controls: 0 for no effect and ±100 for the full control effect; nearly all actives have a fitted effect of over 65% in size. Particulars: recombinant Clk4, Kinase-Glo ATP depletion luminescence; series mostly up to 66.7 µM. In a few lines: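 Substrate mix (RS peptide 100 uM, ATP 1 uM) dispensed, compound pinned in, then Clk4 added to 25 nM final. Incubated 4.5 h at RT; Kinase-Glo reagent added, luminescence read after 5 min.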

The target is the same in assay [12]. Put plainly: qHTS Assay for Inhibitors of CDC-like Kinase 4 (ADP-Glo Assay) (AID 1771). Note: % is set by controls: 0 for no effect and ±100 for the full control effect; nearly all actives have a fitted effect of over 70% in size. As to conditions: recombinant CLK4, ADP-Glo luminescence; series mostly up to 80 µM. In a few lines: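 Luminescence from ADP-Glo reports ADP produced by 25 nM Clk4 acting on 100 uM RS repeat peptide with 1 uM ATP over 1 hr at room temperature; residual ATP is depleted before ADP is converted to ATP for detection.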

Assay [13] has the same target. Nature of the assay: qHTS Assay for Inhibitors of CDC-like Kinase 4 (ADP-FP Assay) (AID 1795). Note: % is set by controls: 0 for no effect and ±100 for the full control effect; nearly all actives have a fitted effect of over 60% in size. Particulars: Transcreener ADP fluorescence polarization; series mostly up to 50 µM. In a few lines:
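Clk4 6.25 nM; RS peptide 100 uM; ATP 1 uM; 25 mM Tris pH 7.5, 10 mM MgCl2; 1 h reaction. ADP detected via antibody/orange tracer FP displacement; TG003 positive control.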

In assay [14] the target is Ubiquitin carboxyl-terminal hydrolase 1 (Homo sapiens) (UniProt O94782). Nature of the assay: Inhibitors of USP1/UAF1: Pilot qHTS (AID 504865). Note: nearly all actives have a fitted effect of over 35% in size. Note: potency is the fitted concentration of half-maximal effect. Particulars: purified USP1/UAF1, Ub-rhodamine cleavage fluorescence; series mostly up to 54.9 µM. In a few lines:
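In 50mM HEPES pH 7.8 containing 0.5mM EDTA, 1mM TCEP, 0.1 mg/ml BSA and 0.01% Tween-20, 1nM USP1/UAF1 is exposed to compound for 15 min, then Ub-Rho (150nM final) is added and fluorescence is read over time.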

Assay [15] can be described thus: Primary qHTS for small molecule stabilizers of the endoplasmic reticulum resident proteome: Secreted ER Calcium Modulated Protein (SERCaMP) assay (AID 1508630). Note: % is set by controls: 0 for no effect and ±100 for the full control effect. As to conditions: SH-SY5Y GLuc-SERCaMP (Gaussia luciferase released on ER calcium loss) secretion, thapsigargin, luminescence; series mostly up to 38.4 µM. The method in brief:
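GLuc-SERCaMP-expressing SH-SY5Y cells, pretreated 16 h with compound, are challenged with thapsigargin to empty ER calcium stores; after 4 h, coelenterazine is added directly to the medium and luminescence is imaged.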

Assay [16] is described as follows: NFAT Signaling Pathway (AID 444; active = well fitted curve in either direction with a large enough effect, not every such curve was filed as active;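 note: carbachol stimulus at about its EC50 of 1 µM final; % is set by controls: 0 for no effect and ±100 for the full control effect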). Particulars: Jurkat NFAT-bla M1, carbachol, beta-lactamase ratio, 5 h; at 7.69 µM (top of the series) unless noted. In a few lines:
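Jurkat cells with NFAT-driven β-lactamase reporter and co-expressed M1 receptor, stimulated with carbachol (final 1 uM, ~EC50), compound titration, 5 h at 37 °C. CCF4 loaded 1 h at RT; 460/530 nm ratio gave %activity and AC50.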

A short description of assay [17]: Stat Signaling Pathway (AID 446; active = well fitted curve in either direction with a large enough effect, not every such curve was filed as active;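 note: ME-180 cervical cancer cells given 40 pM IL-6 alongside compound; SIE-controlled beta-lactamase reporter measured as 460/530 nm FRET emission ratio; % is set by controls: 0 for no effect and ±100 for the full control effect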). Particulars: ME-180 SIE beta-lactamase reporter, IL-6 stimulated, 5 h; at 7.69 µM (top of the series) unless noted. The method in brief:
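ME-180 cells carrying a SIE-driven beta-lactamase reporter are stimulated with 40 pM IL-6 for 5 h at 37C in the presence of compound. The 460/530 nm FRET substrate ratio is read after 2.5 h at RT. Data are normalised to 300 pM IL-6 and to 125 nM JAK inhibitor controls.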

Assay [18] addresses Cytochrome P450 3A4 (Homo sapiens) (UniProt P08684). Put plainly: qHTS Assay for Activators of Cytochrome P450 3A4 (AID 885). Note: nearly all actives have a fitted effect of over 65% in size. Particulars: recombinant CYP3A4, Luciferin-PPXE luminescence, 60 min; series mostly up to 57.1 µM. The method in brief:
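Human CYP3A4 (20 nM) with Luciferin-PPXE at 25 uM (its KM) in 200 mM KPO4; 10 min compound preincubation, then NADPH regeneration and 60 min reaction at RT. Luciferin read by luminescence; normalized to 57 uM ketoconazole full inhibition.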

Assay [19] concerns the target Cytochrome P450 2C19 (Homo sapiens) (UniProt P33261). Nature of the assay: qHTS Assay for Inhibitors and Substrates of Cytochrome P450 2C19 (AID 899). Note: potency is the fitted concentration of half-maximal effect; nearly all actives have a fitted effect of over 60% in size. As to conditions: recombinant CYP2C19, luciferin-H EGE luminescence; series mostly up to 57.1 µM. In a few lines:
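5 nM human CYP2C19 with 10uM Luciferin-H EGE (at KM) in 50mM KPO4, compound preincubated 10 min at 37C, then NADPH regeneration for 60 min at 37C. Luciferin read by luminescence after detection reagent; normalized to 57uM ketoconazole as full inhibition.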

A short description of assay [20]: AP1 Signaling Pathway (AID 357; active = well fitted curve in either direction with a large enough effect, not every such curve was filed as active). As to conditions: ME-180 (cervical carcinoma) AP-1-bla reporter, EGF-induced, beta-lactamase ratio, 5 h; at 7.69 µM (top of the series) unless noted. In a few lines:
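A ratiometric CCF4 readout (405 nm excitation; 460 and 530 nm emission) quantified AP-1-driven beta-lactamase in ME-180 cells after 5 h with compound and EC50 EGF; AC50 values were derived for activators and inhibitors.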

The mark [21] stands for this setting: measured here: cell count channel max response.
Setting [22] is: measured here: lipid channel max response.

Structures are written as SMILES. Results filed as inconclusive are left out. The source made the active and inactive calls. Unless noted, calls come from the whole dose curve; as a rule, active = well fitted curve in the direction sought with a large enough effect; inconclusive = small, poorly fitted or top-dose-only effect, or another doubt; inactive = no such curve, though single readings can be large; an effect the other way counts as inactive or inconclusive. Some results are limits rather than exact numbers.

Chain of Dual specificity protein kinase CLK4 (Homo sapiens) (Q9HAZ1 whole entry, looked up): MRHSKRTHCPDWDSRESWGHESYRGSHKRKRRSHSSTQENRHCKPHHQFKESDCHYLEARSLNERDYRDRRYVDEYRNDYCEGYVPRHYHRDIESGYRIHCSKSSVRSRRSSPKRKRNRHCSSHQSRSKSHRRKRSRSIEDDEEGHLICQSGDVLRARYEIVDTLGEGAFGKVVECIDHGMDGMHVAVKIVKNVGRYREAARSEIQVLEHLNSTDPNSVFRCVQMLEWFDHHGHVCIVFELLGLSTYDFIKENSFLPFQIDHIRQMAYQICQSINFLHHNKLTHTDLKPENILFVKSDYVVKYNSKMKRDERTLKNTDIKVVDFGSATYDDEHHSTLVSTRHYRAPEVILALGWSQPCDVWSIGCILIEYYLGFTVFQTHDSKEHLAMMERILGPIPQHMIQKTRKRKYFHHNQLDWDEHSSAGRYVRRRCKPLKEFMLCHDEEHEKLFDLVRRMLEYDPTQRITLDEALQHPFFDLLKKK
Chain of Ubiquitin carboxyl-terminal hydrolase 1 (Homo sapiens) (O94782 whole entry, looked up): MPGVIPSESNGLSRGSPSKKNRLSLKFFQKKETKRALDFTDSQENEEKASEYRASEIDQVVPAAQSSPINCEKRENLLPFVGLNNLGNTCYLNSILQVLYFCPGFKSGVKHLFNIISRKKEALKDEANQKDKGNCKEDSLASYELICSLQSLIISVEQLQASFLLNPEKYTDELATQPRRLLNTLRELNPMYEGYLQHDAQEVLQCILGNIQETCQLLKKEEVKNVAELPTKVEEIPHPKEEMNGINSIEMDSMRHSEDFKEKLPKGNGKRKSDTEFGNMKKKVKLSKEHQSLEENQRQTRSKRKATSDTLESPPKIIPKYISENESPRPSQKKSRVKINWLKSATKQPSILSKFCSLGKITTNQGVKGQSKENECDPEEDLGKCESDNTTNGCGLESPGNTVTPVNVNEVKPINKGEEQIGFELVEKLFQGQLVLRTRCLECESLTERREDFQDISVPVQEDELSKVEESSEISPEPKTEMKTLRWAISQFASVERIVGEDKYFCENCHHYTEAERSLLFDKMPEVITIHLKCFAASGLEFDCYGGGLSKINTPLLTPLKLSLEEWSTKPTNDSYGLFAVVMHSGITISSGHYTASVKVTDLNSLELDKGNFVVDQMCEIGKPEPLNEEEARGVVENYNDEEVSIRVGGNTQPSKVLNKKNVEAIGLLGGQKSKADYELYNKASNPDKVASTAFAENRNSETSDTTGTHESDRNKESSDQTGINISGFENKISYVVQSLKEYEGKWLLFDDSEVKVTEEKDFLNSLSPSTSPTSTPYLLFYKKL
Chain of 3',5'-cyclic-AMP phosphodiesterase 4B (Homo sapiens) (Q07343 whole entry, looked up): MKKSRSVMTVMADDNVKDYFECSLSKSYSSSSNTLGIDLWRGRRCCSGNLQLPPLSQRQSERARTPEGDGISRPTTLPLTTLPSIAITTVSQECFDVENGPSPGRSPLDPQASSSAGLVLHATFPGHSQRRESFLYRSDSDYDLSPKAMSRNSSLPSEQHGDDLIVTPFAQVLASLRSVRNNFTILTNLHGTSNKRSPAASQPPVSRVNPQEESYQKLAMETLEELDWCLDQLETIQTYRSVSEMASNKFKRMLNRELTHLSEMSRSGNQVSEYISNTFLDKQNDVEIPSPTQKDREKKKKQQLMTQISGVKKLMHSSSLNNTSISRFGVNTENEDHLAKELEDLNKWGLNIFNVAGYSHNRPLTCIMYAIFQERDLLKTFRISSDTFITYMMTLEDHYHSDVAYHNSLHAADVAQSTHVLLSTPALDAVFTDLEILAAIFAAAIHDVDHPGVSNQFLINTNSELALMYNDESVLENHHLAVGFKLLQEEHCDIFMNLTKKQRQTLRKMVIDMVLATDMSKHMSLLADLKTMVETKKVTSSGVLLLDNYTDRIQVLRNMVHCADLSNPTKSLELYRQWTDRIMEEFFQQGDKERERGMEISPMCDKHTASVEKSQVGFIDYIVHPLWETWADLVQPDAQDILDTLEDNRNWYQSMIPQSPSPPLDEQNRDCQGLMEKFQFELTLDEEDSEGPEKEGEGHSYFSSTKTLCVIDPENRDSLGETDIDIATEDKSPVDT
Chain of Lysosomal acid glucosylceramidase (Homo sapiens) (P04062 whole entry, looked up): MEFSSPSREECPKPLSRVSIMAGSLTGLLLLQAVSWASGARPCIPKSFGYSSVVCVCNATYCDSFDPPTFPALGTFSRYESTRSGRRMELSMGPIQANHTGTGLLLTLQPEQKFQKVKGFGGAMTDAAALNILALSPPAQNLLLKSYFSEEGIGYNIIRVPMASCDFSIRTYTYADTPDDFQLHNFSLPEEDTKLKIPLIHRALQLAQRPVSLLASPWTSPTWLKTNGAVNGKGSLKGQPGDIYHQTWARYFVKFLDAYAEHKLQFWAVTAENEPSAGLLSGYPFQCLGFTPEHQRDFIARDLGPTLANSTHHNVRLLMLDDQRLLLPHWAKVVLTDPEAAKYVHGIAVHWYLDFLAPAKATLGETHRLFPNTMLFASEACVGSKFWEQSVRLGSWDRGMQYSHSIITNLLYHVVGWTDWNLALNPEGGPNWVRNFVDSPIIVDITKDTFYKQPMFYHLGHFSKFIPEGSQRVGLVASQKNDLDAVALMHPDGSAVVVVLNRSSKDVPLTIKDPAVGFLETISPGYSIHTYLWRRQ
Chain of Cytochrome P450 1A2 (Homo sapiens) (P05177 whole entry, looked up): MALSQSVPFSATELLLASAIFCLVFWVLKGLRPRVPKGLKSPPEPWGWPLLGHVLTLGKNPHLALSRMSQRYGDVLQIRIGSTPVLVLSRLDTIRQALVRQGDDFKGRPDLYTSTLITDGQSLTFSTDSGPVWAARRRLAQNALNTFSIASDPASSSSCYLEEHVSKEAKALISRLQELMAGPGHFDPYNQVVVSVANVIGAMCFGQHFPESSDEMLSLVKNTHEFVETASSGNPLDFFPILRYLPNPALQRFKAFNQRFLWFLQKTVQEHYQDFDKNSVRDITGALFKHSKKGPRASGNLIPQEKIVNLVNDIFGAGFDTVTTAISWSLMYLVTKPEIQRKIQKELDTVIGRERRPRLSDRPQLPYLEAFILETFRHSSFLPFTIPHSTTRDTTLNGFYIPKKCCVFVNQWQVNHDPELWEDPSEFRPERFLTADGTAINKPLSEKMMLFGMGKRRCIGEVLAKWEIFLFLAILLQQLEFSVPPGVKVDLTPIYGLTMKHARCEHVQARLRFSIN
Chain of Cytochrome P450 3A4 (Homo sapiens) (P08684 whole entry, looked up): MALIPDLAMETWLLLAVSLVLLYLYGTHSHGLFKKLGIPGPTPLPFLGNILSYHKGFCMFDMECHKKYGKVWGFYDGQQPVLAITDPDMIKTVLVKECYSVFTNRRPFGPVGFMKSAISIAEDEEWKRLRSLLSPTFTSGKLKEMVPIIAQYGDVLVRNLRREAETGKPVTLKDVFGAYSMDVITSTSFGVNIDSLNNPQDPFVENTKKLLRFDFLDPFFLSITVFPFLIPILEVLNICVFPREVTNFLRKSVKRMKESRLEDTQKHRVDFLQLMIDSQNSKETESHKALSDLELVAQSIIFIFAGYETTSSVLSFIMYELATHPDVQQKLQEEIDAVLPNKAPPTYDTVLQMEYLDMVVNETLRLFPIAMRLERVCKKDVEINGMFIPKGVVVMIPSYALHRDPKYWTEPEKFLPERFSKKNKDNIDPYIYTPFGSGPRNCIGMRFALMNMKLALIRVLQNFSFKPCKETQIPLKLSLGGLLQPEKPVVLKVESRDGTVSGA
Chain of Cytochrome P450 2C19 (Homo sapiens) (P33261 whole entry, looked up): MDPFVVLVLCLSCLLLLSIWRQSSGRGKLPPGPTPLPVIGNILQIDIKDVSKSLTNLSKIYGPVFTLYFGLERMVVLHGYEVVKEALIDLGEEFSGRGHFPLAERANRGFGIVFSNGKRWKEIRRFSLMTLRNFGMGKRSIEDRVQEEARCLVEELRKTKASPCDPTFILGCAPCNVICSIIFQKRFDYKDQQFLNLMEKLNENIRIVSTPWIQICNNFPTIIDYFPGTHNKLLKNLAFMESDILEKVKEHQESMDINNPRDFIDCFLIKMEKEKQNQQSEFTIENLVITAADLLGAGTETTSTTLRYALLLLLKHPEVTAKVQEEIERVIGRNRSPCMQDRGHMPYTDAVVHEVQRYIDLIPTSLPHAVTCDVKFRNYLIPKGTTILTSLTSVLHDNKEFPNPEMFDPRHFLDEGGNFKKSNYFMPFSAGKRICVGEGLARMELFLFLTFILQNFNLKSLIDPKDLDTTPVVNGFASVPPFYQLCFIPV

On to `CN(C)c1ncc2nc(-c3ccc(F)cc3)c(=O)n(Cc3ccc(F)cc3)c2n1`, for which the Potency in assay [1] was > 11.4 µM (inactive); in assay [3], > 9.22 µM (inactive); in [4], > 46 µM (inactive); in assay [9], 3.16 µM (active). Also, the Potency entry in assay [2], in assay [6], in assay [7], in assay [8], in assay [11] and in assay [12] was “inactive” in each case. Besides, the Potency result in [13], in assay [14] and in assay [15] was “inactive” in each case. In addition, the call in [5] was inactive. The activity change, negative = inhibition in assay [10] is 5.32% (inactive). For the same compound, the max response in assay [10] (setting [21]) was 19.6%; in assay [10] (setting [22]), 25.7%.

Take `Cc1nc2cncnc2n(C2CC2)c1=O`: the Potency in [1] is > 11.4 µM (inactive); in [2], 15.8 µM (active); in assay [3] it was > 9.22 µM (inactive); in assay [4] it was > 46 µM (inactive); in assay [19] it was 3.98 µM (active). In addition, the activity change, negative = inhibition in assay [16] is 2.34% (inactive); in assay [10] it was 9.2% (inactive). For the same compound, the activity, negative = inhibition in assay [17] was -12.1% (inactive). Moreover, the outcome in assay [5] was inactive. Besides, the Potency entry in assay [6], in [18], in [11], in assay [12], in [13] and in assay [14] was “inactive” in each case. In addition, in [15], the Potency result is “inactive”. In addition, the max response is 24% in assay [10] (setting [21]) and 34.8% in assay [10] (setting [22]).

Consider `O=c1c(-c2ccc(F)cc2)nc2cnc(Oc3ccccc3)nc2n1Cc1cccs1`, for which the Potency in [1] is > 11.4 µM (inactive); in assay [3] it was > 9.22 µM (inactive); in assay [4], > 46 µM (inactive); in assay [14], 3.16 µM (active). The activity change, negative = inhibition in assay [20] is -11.6% (inactive); in assay [10] it was -20.3% (inactive). In addition, in [17], the activity, negative = inhibition was 1.3% (inactive). The call in [5] was inactive. The Potency entry in assay [6], in assay [11], in assay [12], in assay [13] and in [15] was “inactive” in each case. In addition, the max response in assay [10] (setting [21]) was -6.12%; in [10] (setting [22]), -29.7%.

For the origin of these results see PubChem BioAssay (NCATS).
